PubChem BioAssay (NCI)
About 83,000 compounds went through this panel and 20% of them were active in at least one assay; those are over-represented in the sample as a whole.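 Note: values are percent growth. 100 is the growth of untreated cells, values between 100 and 0 indicate rising inhibition; between -100 and 0 indicates cell death.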 A number with no mark means an inactive call. Calls of active or inactive are those of the source. The calls were made as follows: active = growth percent below 10; inactive = the rest.

How the values were obtained:
Experiment in all cases: NCI-60 one-dose screen, 48 h (100 = growth as untreated, 0 = no growth, -100 = all killed)
Conditions in all cases: 10 µM unless noted
[1] = test system: NCI-H23 lung
[2] = test system: NCI-H226 lung
[3] = test system: NCI-H322M lung
[4] = test system: HOP-62 NSCLC
[5] = test system: NCI-H460 lung
[6] = test system: HOP-92 NSCLC
[7] = test system: NCI-H522 lung
[8] = test system: A549/ATCC NSCLC
[9] = test system: 786-0 renal
[10] = test system: COLO 205 colon
[11] = test system: DU-145 prostate
[12] = test system: K-562 leukemia
[13] = test system: MALME-3M melanoma
[14] = test system: MDA-MB-231 breast
[15] = test system: RXF 393 renal
[16] = test system: SF-268 CNS
[17] = test system: SF-295 CNS
[18] = test system: SF-539 CNS
[19] = test system: UACC-257 melanoma
[20] = test system: M14 melanoma

Structure (SMILES)	growth [1]	growth [2]	growth [3]	growth [4]	growth [5]	growth [6]	growth [7]	growth [8]	growth [9]	growth [10]	growth [11]	growth [12]	growth [13]	growth [14]	growth [15]	growth [16]	growth [17]	growth [18]	growth [19]	growth [20]
O=C(/C=C/c1cccc(Oc2ccccc2)c1)c1ccc(Nc2nc(Nc3ccc(F)cc3)nc(Nc3ccc(Cl)cc3)n2)cc1	77.1%	113%	93.8%	104%	108%	-6.77% (active)	109%	90.2%	96.1%	103%	117%	11.5%	90.4%	108%	96.6%	99.9%	104%	116%	109%	106%
C=CCn1cc(-c2nc3ccccc3s2)c2cc(-c3ccc4c5c(cccc35)C(=O)N(CCO)C4=O)ccc21	99.7%	90.3%	98.8%	90.6%	98.1%	78.7%	88.7%	95%	97.6%	116%	107%	90.8%	119%	85.2%	100%	90.5%	91.2%	104%	107%	106%
Cc1nc(N/N=C/c2cn(-c3ccccc3)nc2-c2cc3ccccc3oc2=O)sc1N=Nc1ccccc1	93.7%	95.4%	104%	66%	99.7%	97.1%	66.2%	96.6%	97.3%	105%	105%	34%	89.6%	87.7%	94.6%	94.9%	81.6%	87.7%	94.5%	70.7%
CCCCCCCCCCOC(=O)c1nn(C(C)=O)c2cc(C)c(C)cc12	96.3%	87.8%	107%	94.5%	101%	68.5%	75.1%	83.8%	94.6%	102%	106%	95.2%	104%	105%	104%	102%	96%	97.6%	96.3%	90.7%
O=S(=O)(N=C1C(Cl)=C(Cl)C(=NS(=O)(=O)c2ccccc2)C(Cl)=C1Cl)c1ccccc1	73.3%	97.5%	97.4%	91.5%	39.1%	134%	39.3%	74.4%	118%	98.4%	20.5%	65.6%	113%	98.8%	64.7%	87.1%	64.2%	109%	68.9%	94.1%
COC1C(O)CC(OC2CC(OC3CC(O[C@@H]4C(=O)c5c(cc6cc(OC7CC(OC8CC(O)C(O)C(C)O8)C(O)C(C)O7)c(C)c(O)c6c5O)CC4[C@H](OC)[C@@H](O)C(C)=O)OC(C)C3O)OC(C)C2O)OC1C (stereo not given in full)	-12.1% (active)	-16.6% (active)	4.31% (active)	-3.94% (active)	7.99% (active)	5.01% (active)	-26.4% (active)	3.44% (active)	8.03% (active)	-21.3% (active)	15.8%	9.22% (active)	-11.6% (active)	36.2%	-57.5% (active)	21.5%	8.38% (active)	-6.81% (active)	-14.7% (active)	-21.2% (active)
Cn1c(=O)c2[nH]c(SC/C(=N/O)c3ccc(Br)cc3)nc2n(C)c1=O	35.7%	-7.02% (active)	34.8%	8.56% (active)	20.9%	-72.9% (active)	-14.5% (active)	60.4%	-68.6% (active)	110%	68.4%	67.1%	20%	-5.9% (active)	-73.4% (active)	50%	13.9%	-53.6% (active)	84%	58.8%
CCOC(=O)CC[C@H](NC(=O)c1ccc(N(C)Cc2cnc3nc(N)nc(N)c3n2)c2ccccc12)C(=O)OCC	25.5%	72.6%	46.3%	29.4%	13.8%	51.7%	22.4%	9.28% (active)	27.5%	36.9%	28.3%	18.8%	62.1%	59.4%	48.7%	32.9%	24.3%	26.1%	25.3%	23%
O=C(O)c1cn(C2CC2)c2cc(N3CCN(C(=O)N/N=C/c4cccc5ccccc45)CC3)c(F)cc2c1=O	93.9%	94.3%	101%	95.2%	106%	97.2%	81%	106%	71.7%	114%	104%	103%	101%	94.9%	95.5%	86.3%	104%	93.4%	98.8%	93.1%
O=C1O[C@@H](c2ccccc2Cl)[C@@H]2c3cc4c(cc3CCN12)OCO4	103%	93.7%	89.3%	96.2%	101%	92.5%	81.9%	86.3%	97.9%	110%	105%	87.5%	101%	97.2%	111%	93.2%	102%	107%	90.7%	105%
Cc1ncc(C(=O)Nc2ccc(CN3CCN(C)CC3)c(C(F)(F)F)c2)cc1C#Cc1cnc(N)c2ccc(C#N)cc12	29.5%	0.011% (active)	27.9%	-7.92% (active)	11.2%	-20.2% (active)	27.2%	22.9%	-70.1% (active)	5.29% (active)	8.97% (active)	-35.3% (active)	-55.6% (active)	-76.5% (active)	-64% (active)	16.7%	54.1%	-0.429% (active)	-9.1% (active)	-41.5% (active)
C=CN(C(=O)N1CCN(c2cc3c(cc2F)c(=O)c(C(=O)O)cn3C2CC2)CC1)c1nc(-c2ccc(Cl)cc2)cs1	67.8%	87.9%	69.4%	69.4%	23.5%	60.1%	64.7%	40.7%	82.8%	84.2%	81.1%	47.6%	89.9%	76.4%	53.3%	44.7%	58.6%	67%	87.6%	60.2%
O=C(/C=C/c1ccccc1)c1ccc(-n2cc(CN3CCN(c4cc5c(cc4F)c(=O)c(C(=O)O)cn5C4CC4)CC3)nn2)cc1	79.7%	73%	84.4%	79.6%	76.1%	79.6%	80.1%	88.9%	54.2%	108%	76.3%	56%	91.2%	89.4%	58.3%	70.4%	91.7%	69%	91%	84.4%
CSc1ccc(N2C(=N)C(=S)N(c3ccc(C)cc3)C2=O)cc1	98.3%	96.3%	99%	86.2%	102%	90%	80.5%	87.6%	91.5%	98%	104%	82%	94.4%	101%	113%	90.7%	96.1%	92.8%	99.7%	86.1%
